JMJD2A Tudor inh = qHTS Assay for Inhibitors of JMJD2A-Tudor Domain; Lysine-specific demethylase 4A (Homo sapiens), O75164; AlphaScreen JMJD2A-Tudor / H3K4me3 peptide binding; Potency, µM (titrated, usually from 114 µM), for the others: at the top dose activity change, negative = inhibition, actives largely listed as inhibitors; hit rate 4.4% among 390,000; AID 504339, 2011; further: potency means the concentration at half of the fitted maximal effect; on the % scale 0 is the no-effect control and ±100 the full control effect; nearly all actives have a fitted effect of over 50% in size
G9a inh = qHTS Assay for Inhibitors of Histone Lysine Methyltransferase G9a; Histone-lysine N-methyltransferase EHMT2 (Homo sapiens), Q96KQ7; G9a H3K9 monomethylation, AlphaScreen, 2 h; Potency, µM (highest dose often 102 µM), inactives show at the highest dose activity, negative = inhibition, actives largely listed as inhibitors; hit rate 8.8% among 350,000; AID 504332, 2011; further: potency means the concentration at half of the fitted maximal effect; on the % scale 0 is the no-effect control and ±100 the full control effect; nearly all actives have a fitted effect of over 75% in size
Target sequence (Q96KQ7 913-1193 limits assumed): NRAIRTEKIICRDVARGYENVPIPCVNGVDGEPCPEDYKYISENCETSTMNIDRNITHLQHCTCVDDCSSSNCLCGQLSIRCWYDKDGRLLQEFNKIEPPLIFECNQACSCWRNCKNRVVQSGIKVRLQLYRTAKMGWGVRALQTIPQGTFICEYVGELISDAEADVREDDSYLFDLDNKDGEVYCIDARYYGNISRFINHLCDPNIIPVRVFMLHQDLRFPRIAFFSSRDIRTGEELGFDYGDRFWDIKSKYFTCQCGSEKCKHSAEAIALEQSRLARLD
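Compounds were preincubated with 20 nM G9a for 15 min, after which biotinylated H3K9 peptide (500 nM) and SAM (20 uM) started a 2 h room-temperature reaction. Monomethylated product was quantified by antibody-based AlphaScreen chemiluminescence.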
PI5P4Ka inh = qHTS for Inhibitors of phosphatidylinositol 5-phosphate 4-kinase (PI5P4K); Phosphatidylinositol 5-phosphate 4-kinase type-2 alpha (Homo sapiens), P48426; PI5P4Kalpha enzyme, ADP-Glo luminescence, 60 min; hits give low values; max response, %; hit rate 1.2% among 330,000; active means max response of -50% or lower; inconclusive means between -30% and -50%; inactive means -30% or higher; further: value at the top dose of about 77 µM; on the % scale 0 is the no-effect control and ±100 the full control effect
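PI5P4Kalpha ADP-Glo assay; 5 microM ATP final; 60 min RT reaction; HEPES pH 7.4/EGTA/CHAPS, 5% DMSO; controls lacking substrate or enzyme; luminescent end-point.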
BAZ2B inh = qHTS Assay for Inhibitors of BAZ2B; hit rate 4.4% among 360,000; AlphaScreen BAZ2B-H3K14Ac peptide displacement; Potency, µM (doses to about 114 µM), for the others: at the highest dose activity change, negative = inhibition, actives largely listed as inhibitors; Bromodomain adjacent to zinc finger domain protein 2B (Homo sapiens), Q9UIF8; further: potency means the concentration at half of the fitted maximal effect; on the % scale 0 is the no-effect control and ±100 the full control effect; nearly all actives have a fitted effect of over 60% in size
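BAZ2B 50 nM plus b-H3(5-23)K14Ac 50 nM, PBS pH 7.4/0.01% Tween-20, 30 min RT; compound added (max 110 uM), 30 min RT; streptavidin donor/Ni-chelate acceptor beads 10 ug/mL final, 20 min dark; AlphaScreen read.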
HP1b chromo inh = HTS for Inhibitors of HP1-beta Chromodomain Interactions with Methylated Histone Tails; AlphaScreen HP1-beta / biotin-H3K9me3 peptide binding; Potency, µM (highest dose often 114 µM), for the others: top-dose activity change, negative = inhibition, most hits filed as inhibitors; hit rate 0.56% among 390,000; further: potency means the concentration at half of the fitted maximal effect; nearly all actives have a fitted effect of over 70% in size
Target sequence (P83916 whole entry, looked up): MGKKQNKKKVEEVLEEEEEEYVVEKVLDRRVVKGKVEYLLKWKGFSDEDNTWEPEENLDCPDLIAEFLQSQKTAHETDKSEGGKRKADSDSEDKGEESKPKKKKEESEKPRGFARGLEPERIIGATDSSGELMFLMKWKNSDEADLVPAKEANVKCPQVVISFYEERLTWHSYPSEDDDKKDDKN
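HP1-beta protein (50 nM final) preincubated 30 min at room temperature with biotinylated H3(1-18)K9me3 peptide (50 nM) in PBS pH 7.4, 0.01% Tween-20, then compound added for 30 min. AlphaScreen streptavidin donor/nickel chelate acceptor beads (10 ug/mL final), 30 min dark, luminescence read.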
PLK1 PBD inh = qHTS for Inhibitors of PLK1-PDB (polo-like kinase 1 - polo-box domain): Primary Screen; Serine/threonine-protein kinase PLK1 (Homo sapiens), P53350; Plk1 PBD binding of FITC phosphopeptide, fluorescence polarization; Potency, µM, inactives show max response, negative = inhibition, most hits filed as inhibitors; hit rate 2.8% among 360,000; further: potency means the concentration at half of the fitted maximal effect; series mostly up to about 57 µM; on the % scale 0 is the no-effect control and ±100 the full control effect; nearly all actives have a fitted effect of over 65% in size
An asterisk follows results filed as active; u = inconclusive; x = no result given; [ ] = dose if it differs, or a comment. The list is not random: actives were taken first. Their share in the collection is about 12%. Unless noted, the call rests on the fitted dose curve; in most records, active means well fitted curve in the direction sought with a large enough effect; inconclusive means small, poorly fitted or top-dose-only effect, or another doubt; inactive means no such curve, though single readings can be large; an effect the other way counts as inactive or inconclusive.

SMILES	JMJD2A Tudor inh	G9a inh	PI5P4Ka inh	BAZ2B inh	HP1b chromo inh	PLK1 PBD inh
COc1ccc(NC(=O)CSc2nnc(Cc3cccn3C)n2-c2ccc(F)cc2)cc1	-27.5%	70.8µM*	0.7	u	17.0%	u
O=C(Nc1ccc(-c2cn3c(n2)SCC3)cc1)c1ccco1	-15.2%	28.2µM*	u	-30.0%	-2.3%	u
COc1ccc(-n2cc(C(=O)NCCc3cc(OC)ccc3OC)c3ccccc3c2=O)cc1	50.1µM*	u	x	u	-6.3%	x
COc1ccccc1N1CCN(C(=O)CSc2nc(N)cc(=O)[nH]2)CC1	-1.3%	4.0%[59 µM]	x	-3.3%	26.7%	-10.5%
CC1(c2ccc3c(c2)OCCO3)NC(=O)N(CC(=O)c2ccc[nH]2)C1=O (centres undefined)	-23.6%	5.3%[59 µM]	-53.2*	u	45.4%	0.8%
O=C(NCCNCc1cccs1)c1ccccc1F	3.55µM*	6.31µM*	2.7	50.1µM*	u	-5.4%
O=C(COc1ccccc1F)Nc1ccc(N2CCOCC2)cc1N1CCOCC1	-10.9%	u	1.0	-9.1%	28.0%	3.8%
OCC(CO)(CO)N=Cc1c(O)ccc2ccccc12	u	1.41µM*	x	x	7.2%	4.23µM*
Cc1cccc(N(Cc2cc3ccccc3[nH]c2=O)S(C)(=O)=O)c1	-20.3%	-43.2%	-5.0	-3.5%	15.3%	-10.4%
COc1cc(C2c3c([nH]c(=O)[nH]c3=O)Nc3ccc4ccccc4c32)cc(OC)c1OC (centres undefined)	u	u	-20.6	56.2µM*	70.8µM*	u
COc1ccc(CCNC(=O)c2nnn(CC(=O)Nc3cccc(F)c3)c2N)cc1OC	u	44.7µM*	8.1	50.1µM*	2.7%	16.4%
COC(=O)N/N=C/c1sc(N2CCCCC2)nc1-c1cccs1	u	50.1µM*	1.1	u	16.4%	-0.5%
Cc1ccc(S(=O)(=O)N2CCN(c3nc(C#N)nc4ccccc34)CC2)cc1	-10.9%	x	x	x	x	x
Cc1ccc(CN2CCN(C(=O)c3ccncc3)CC2)cc1	7.94µM*	8.91µM*	-0.4	22.4µM*	u	-1.8%
COc1cc(CNn2cn[nH]c2=S)cc(Cl)c1OCc1ccc(F)cc1	-18.8%	5.62µM*	9.2	1.1%	17.7%	0.7%
N#Cc1nc(-c2cccc(Cl)c2)oc1N1CCC(C(N)=O)CC1	u	-0.4%	-1.1	-20.1%	8.4%	-0.2%
CSc1nnc(-c2ccccc2)n1N	4.5%	-48.0%	-5.7	-3.4%	30.3%	-5.7%
O=C(c1ccc(CSc2nc3ccncc3n2Cc2ccccc2F)cc1)N1CCCCC1	-14.9%	-27.1%[59 µM]	x	-8.9%	36.2%	x
CCOCCCNCc1ccc(OCc2ccccc2Cl)cc1	-1.4%	4.5%[59 µM]	43.8	7.6%	27.5%	1.8%
COCCN(CCOC)Cc1cc(=O)oc2cc(C)c(C)cc12	x	x	10.3	x	x	-10.2%
O=C(CSc1nc2ccsc2c(=O)n1Cc1ccccc1F)NCc1ccccc1Cl	-11.0%	3.7%[59 µM]	x	-2.8%	-2.8%	x
COC(=O)c1cnc(N2CCN(c3ccccc3F)CC2)c2ccccc12	90.3%	78.4%[59 µM]	x	37.0%	116.6%[57 µM]	x
O=C(c1ccc(-c2ccccc2)cc1)N1CCN(Cc2ccccn2)CC1	u	39.8µM*	-11.0	u	13.1%	-6.9%
Cc1cccc(-c2nsc(SCC(=O)NCC3CCCO3)n2)c1 (centres undefined)	-2.3%	17.8µM*	3.0	-15.1%	-9.5%	8.44µM*
Cc1cc(N2CC(C)OC(C)C2)nc2ccccc12 (centres undefined)	-18.6%	36.9%	-17.1	14.4%	3.7%	26.7µM*
SMILES	JMJD2A Tudor inh	G9a inh	PI5P4Ka inh	BAZ2B inh	HP1b chromo inh	PLK1 PBD inh
CN1C(=O)C[C@@H](C(=O)N[C@@H](Cc2cnc[nH]2)C(=O)N2CCC[C@H]2C(N)=O)NC1=O	x	0.4%[12.7 µM]	x	x	x	x
COc1ccccc1N1C(=O)c2cccc3c(C(=O)O)ccc(c23)C1=O	79.4µM*	-11.1%	-3.5	-5.5%	-7.9%	-8.1%
COc1ccccc1NC(=O)Nc1nc(CC(=O)Nc2cccc(F)c2)cs1	-33.6%	39.8µM*	5.1	-35.1%	3.0%	-2.8%
CC1(C)c2ccccc2N2CC(=O)NC21/C=C/c1ccco1 (centres undefined)	-26.0%	31.6µM*	-21.7	u	-13.6%	-11.7%
C/C(=N\NC(=O)c1c[nH]c2ccccc12)c1ccco1	-22.7%	-26.9%	x	-8.9%	18.4%	-9.0%
CC(C)COC(=O)COc1cc(Cl)c(Cl)cc1Cl	x	4.9%[0.501 µM]	x	247.2%	x	x
O=C(O)c1ccc(OCCCCCCOC2CCCCO2)cc1 (centres undefined)	u	12.8%	-12.6	-2.4%	12.1%	26.7µM*
COCCOC(=O)c1c(NC(=O)CN2c3ccccc3CC2C)sc(C(N)=O)c1C (centres undefined)	-21.8%	16.7%	3.8	-9.5%	25.4%	-18.6%
CC(Nc1ccc2c(c1)OCCO2)C(=O)N1CCc2ccccc21 (centres undefined)	u	u	-3.9	44.7µM*	4.1%	-1.9%
OCCCNc1cc(-c2ccccc2)nc2cc(-c3ccc(F)cc3)nn12	24.7%	-1.7%	-0.8	2.8%	80.7%	-12.8%
CC(=O)NCCCc1ccc(C(=O)COC(=O)CNC(=O)c2ccc3ccccc3c2)cc1	3.1%[57.1 µM]	x	x	x	9.5%[57 µM]	x
Nc1c(S(=O)(=O)c2cccs2)c2nc3ccccc3nc2n1/N=C/c1cccc(O)c1	-30.1%[11.4 µM]	13.0%[59 µM]	u	x	-5.2%	23.8µM*
CCCC(=O)NNC(=O)CC(=O)Nc1ccccc1C(=O)O	-13.2%	50.1µM*	-1.5	-20.7%	4.1%[57 µM]	2.1%
COc1cc(CNCCc2ccccc2)ccc1OCC(N)=O	-5.8%	-44.8%[59 µM]	-6.6	-7.6%	28.5%	-7.8%
Nc1c(C(=O)N/N=C/c2ccc(Cl)cc2)cnn1-c1ccccc1	-18.3%	-3.2%	-0.6	-11.6%	13.8%	-0.2%
COc1ccccc1C(=O)NCC[N+](C)(C)C	x	x	-0.8	x	x	0.9%
O=C(CSc1nnc2ccc(-c3ccncc3)nn12)Nc1ccc(F)cc1	-4.1%	6.31µM*	3.1	-26.0%	4.3%	-7.4%
CCCN1CCN(CCCNC(=O)c2cnn(-c3ccc(F)cc3)c2-n2cccc2)CC1	-14.1%	-3.0%[59 µM]	x	-4.6%	9.1%	x

Screening results from PubChem BioAssay.
